Measurements from PubChem BioAssay (NCI).
About 79,000 compounds went through this panel and 15% of them were active in at least one assay; those are over-represented in the sample as a whole. Values without a mark were called inactive. Active and inactive are the calls of the source. Rule as the data show it: active = growth inhibition above about 70%; inactive = the rest.

Experiments:
[1] = NCI Yeast Anticancer Drug Screen. Data for the rad50 strain (AID 155);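 also: 0% = growth of vehicle-only cultures of the same strain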; conditions: S. cerevisiae rad50 strain growth inhibition, stronger effect = higher value
In short: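 Relative growth inhibition (compound vs vehicle) was measured in yeast with a defined repair-gene alteration.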

[2] = NCI Yeast Anticancer Drug Screen. Data for the mec2-1 strain (AID 157); conditions: S. cerevisiae mec2-1 strain, stronger effect = higher value
In short: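 Test agents were screened against the mec2-1 yeast strain, with defined DNA repair or cell cycle alteration. Growth was scored as inhibition against vehicle-only controls.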

[3] = NCI Yeast Anticancer Drug Screen. Data for the sgs1 mgt1 strain (AID 161);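 also: 0% = growth of cultures given vehicle only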; conditions: S. cerevisiae sgs1 mgt1 strain, stronger effect = higher value
In short: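 Test agents were incubated with a DNA-repair-mutant yeast strain. Growth was then read and compared against vehicle-treated controls.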

[4] = NCI Yeast Anticancer Drug Screen. Data for the cln2 rad14 strain (AID 165);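 also: 0% = growth equal to vehicle treated cultures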; conditions: S. cerevisiae cln2 rad14 strain, stronger effect = higher value
In short: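 Growth of compound-exposed yeast (cln2 rad14 genotype) measured and expressed as inhibition relative to vehicle.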

[5] = NCI Yeast Anticancer Drug Screen. Data for the bub3 strain (AID 167); conditions: S. cerevisiae bub3 mutant strain, stronger effect = higher value
In short: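 Screening used yeast with an engineered genetic alteration affecting cell cycle control. Compound-exposed cultures were compared with vehicle cultures, and reduced growth was taken as inhibition.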

[6] = NCI Yeast Anticancer Drug Screen. Data for the mlh1 rad18 strain (AID 175); conditions: S. cerevisiae mlh1 rad18 strain growth inhibition, stronger effect = higher value
In short: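 In this whole-cell yeast screen, a strain with altered DNA damage repair is challenged with compound, and its growth is measured against matched vehicle-treated controls.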

[7] = at 5.0 µM (retest, dose inferred, filed as 0.5)
[8] = at 50.0 µM (retest, dose inferred, filed as 5.0)

Structure (SMILES) | growth inhibition [1, 7] | growth inhibition [1, 8] | growth inhibition ([1]; at 50.0 µM) | growth inhibition [2, 7] | growth inhibition [2, 8] | growth inhibition ([2]; at 50.0 µM) | growth inhibition [3, 7] | growth inhibition [3, 8] | growth inhibition ([3]; at 50.0 µM) | growth inhibition [4, 7] | growth inhibition [4, 8] | growth inhibition ([4]; at 50.0 µM) | growth inhibition [5, 7] | growth inhibition [5, 8] | growth inhibition ([5]; at 50.0 µM) | growth inhibition [6, 7] | growth inhibition [6, 8] | growth inhibition ([6]; at 50.0 µM)
O=[N+]([O-])c1cc(-c2ccccc2)ccc1O | -3% | 10% | 98% (active) | 5% | 12% | 98.7% (active) | -1% | 7% | 97.4% (active) | -3% | 2% | 98% (active) | 0% | -2% | 96.2% (active) | -1% | 7% | 98.8% (active)
CNP1(=O)OC(c2ccccc2)=CCN1CCCl (stereo not given) | 3% | -1% | 76.3% (active) | -2% | 10% | 47.6% | 5% | -1% | 58.8% | 0% | 6% | -30.3% | 0% | -2% | 23.9% | 0% | 5% | 71.2% (active)
CC(C)CCC1(CCSC(=O)S)C(=O)NC(=O)NC1=O | -4% | 77% (active) | 85.3% (active) | 0% | 62% | 8.3% | 4% | 67% | 25.8% | -4% | 21% | -37.2% | -4% | 65% | 19.8% | -8% | 70% (active) | 30.8%
CN(C)C(=S)[S][Hg][c]1ccccc1 | 64% | 87% (active) | 91.3% (active) | 69% | 75% (active) | 93.4% (active) | 101% (active) | 99% (active) | 93.7% (active) | 54% | 99% (active) | 92.8% (active) | 101% (active) | 100% (active) | 92.1% (active) | 52% | 70% (active) | 91.5% (active)
O=C(OCCl)c1ccccc1 | 11% | -4% | 3.9% | -1% | -2% | -5.6% | -4% | 1% | 13.5% | 7% | -4% | 45.5% | 8% | 13% | -7.7% | 6% | 5% | 15.7%
